# Bioassay records from PubChem.
# hgDAF12 agonist: activates the H. glycines DAF-12 receptor ligand-binding domain | hit rate 1.8% among 370,000 | HEK293 GAL4-hgDAF12 UAS-luciferase reporter, agonist luminescence; normalized to butyrate control | activation, % at 6.8 µM;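 active means activation above a cutoff set at the mean of all screened compounds plus 3 SD, cut at about 10% in these data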;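 further: 0% = DMSO wells and 100% = sodium butyrate wells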
# hcDAF-12 act: activators of H. contortus DAF-12 nuclear receptor | HEK293 hcDAF-12 lit1-tk-luc reporter, luminescence; 0% DMSO, 100% Δ7-dafachronic acid | activation, % at 6.8 µM | hit rate 1.4% among 370,000 | AID 652067;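 active means activation above the mean of all tested compounds plus 3 SD, cut at about 5.5% in these data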;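 further: 100% = response to 3 µM Δ7-dafachronic acid high control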
# DAX1 inh-1: DAX1 (NR0B1) inhibition, primary screen. HEK293T StAR-luciferase reporter, SF-1/DAX-1 repression relief. inhibition, % at 6.8 µM. hit rate 1.1% among 370,000. AID 652010;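 active means inhibition above the mean over all tested compounds plus 3 SD, cut at about 3.6% in these data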;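 further: 0% = DAX-1 cells with DMSO and 100% = cells lacking DAX-1 with DMSO; higher inhibition means more luminescence from relief of DAX-1 repression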
# ssDAF12 agonist: activators of S. stercoralis DAF-12 nuclear receptor | hit rate 1% among 370,000 | activation, % at 6.8 µM | HEK293 ssDAF-12/GRIP1 lit1-tk-luc reporter, luminescence; % of 3 µM dafachronic acid response | AID 652126;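 active means activation above the mean over all tested compounds plus 3 SD, cut at about 0.9% in these data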;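 further: 0% = DMSO-only wells and 100% = 3 µM delta7-dafachronic acid wells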
# DAX1 inh-2: inhibits human nuclear receptor DAX1 | P51843 | HEK293 Gal4-DAX1 luciferase reporter, luminescence | inhibition, % at 6.75 µM | hit rate 0.99% among 340,000 | AID 504766;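 active means inhibition above the mean over all tested compounds plus 3 SD, cut at about 4.2% in these data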;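 further: 0% = DAX1-transfected cells with DMSO and 100% = empty-vector control cells with DMSO; inhibition shows as a rise in luminescence from relieved DAX1 repression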
# Target sequence (P51843 207-470 limits assumed): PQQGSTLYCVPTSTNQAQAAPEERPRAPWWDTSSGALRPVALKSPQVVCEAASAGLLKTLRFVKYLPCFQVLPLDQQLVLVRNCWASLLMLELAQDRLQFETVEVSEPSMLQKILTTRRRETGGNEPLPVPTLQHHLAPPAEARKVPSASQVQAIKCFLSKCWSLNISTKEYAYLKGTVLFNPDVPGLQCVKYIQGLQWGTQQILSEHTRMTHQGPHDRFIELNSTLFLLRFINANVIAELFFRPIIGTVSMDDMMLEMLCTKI
# hgDAF12 ag: confirmation of H. glycines DAF-12 agonists; shares compounds with hgDAF12 agonist; HEK293 GAL4-hgDAF12 luciferase reporter, agonist mode; percent of butyrate response; activation, % at 6.8 µM; hit rate 80% among 3,300; AID 743050;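 active means mean activation over triplicate wells above the hit cutoff derived from the earlier primary screen, cut at about 11% in these data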;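 further: 0% = DMSO low control and 100% = 2 mM sodium butyrate high control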
# LXRb DAF12 ctr: LXR-beta agonism as DAF-12 counter-screen; 3,300 tested, under 10 active; shares compounds with hgDAF12 agonist; activation, % at 6.8 µM; AID 743051; HEK293 Gal4-LXR luciferase reporter, 24 h;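 active means mean activation of the triplicate above a set limit carried over from the primary screen, none filed active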
# Starred values were filed as active, the others as inactive; x = no result shown. Sampled rows, rich in hits. Any-hit rate of the full collection: about 4.1%.
SMILES,hgDAF12 agonist,hcDAF-12 act,DAX1 inh-1,ssDAF12 agonist,DAX1 inh-2,hgDAF12 ag,LXRb DAF12 ctr
O=C(COc1cccc2cccnc12)Nc1nccs1,14*,4,1,1,2,10*,1
COc1ccc(/C=C/S(=O)(=O)NC2CCCC2)c(CNC(=O)OC(C)(C)C)c1,-1,-2,-1,0,x,x,x
Nc1nnc(CC(=O)N/N=C/c2ccc(-c3cccc(C(=O)O)c3)o2)s1,14*,-1,2,-1,-1,3,0
CSCCC(N=C1NS(=O)(=O)c2ccccc21)C(=O)NCCc1ccccc1 (stereo not given),0,0,-1,-1,0,x,x
Cc1ccc(NC(=O)OCc2ccccc2S(C)=O)cc1 (stereo not given),1,-1,1,0,-1,x,x
O=C(CC(Nc1ccc(Cl)cc1)C(=O)O)c1ccccc1 (stereo not given),14*,4,3,1.2*,1,20*,1
O=C(c1cc(F)ccc1F)N1CCC(Oc2cccnc2)CC1,-1,-2,-1,-1,x,x,x
CC(=O)Oc1ccc2occ(C(=O)c3cccs3)c2c1,14*,4,3,-1,0,11*,0
COc1ccc(Cn2cc(CN3CC=CS3(=O)=O)nn2)cc1,4,-1,0,-1,x,x,x
C/C(=N\NC(=O)c1cccs1)c1ccncc1,15*,3,1,1,4,1,0
O=C(CSc1nnc(NC(=O)c2ccccc2Cl)s1)Nc1ccc2c(c1)oc1ccccc12,14*,4,2,0,x,11*,0
CC(C)CC(=O)Nc1ccc2nn(-c3ccccc3)nc2c1,14*,4,3,0,3,16*,1
Oc1cc2ccccc2cc1-c1n[nH]c(=S)o1,-1,3,0,-1,1,x,x
COC[C@H]1CCCN1c1ccc2c(c1)O[C@H]1CCN(C1)S2(=O)=O,-3,-2,-1,-2,x,x,x
C#CCNC(=O)C[C@H]1C(=O)N(Cc2ccc(OC)cc2)C2=CCCC[C@@]21C(=O)OCC,-2,-3,0,-2,x,x,x
O=C1C=CC(=Nc2cccc3c2C(=O)c2ccccc2-3)O1,x,x,x,x,0,x,x
Cc1ccc(C(=O)/C=C/c2ccc3c(c2)OCCO3)c(O)c1,14*,1,1,-1,1,8,1
COC(=O)[C@]12C[C@H](CC(=O)NCc3ccc(OC)c(OC)c3)C(=O)N(CCC3=CCCCC3)C1=C[C@H](C(C)C)O[C@@H]2C1CC1,0,-3,-2,-2,x,x,x
Cc1ncc(CO)c(CNc2ccc(-c3nc4ccccc4[nH]3)cc2)c1O,16*,1,2,-1,1,13*,1
O=C(Nc1nccs1)c1ccc(-c2ccc(F)cc2)o1,17*,2,3,1,1,14*,1
COc1ccc(C(=O)NNC(=O)c2ccncc2)cc1,0,-4,0,-1,-1,x,x
O=c1cc(N2CCCCC2)c(-c2ccccc2)nn1Cc1c(Cl)cccc1Cl,-6,-2,-2,-2,0,x,x
COc1cccc(NC(=O)c2cnn(-c3ccccc3)c2C)c1,18*,6.3*,3,1.2*,1,14*,1
O=C(NN=C1C2CC3CC1CC(Cl)(C3)C2)c1ccccn1,14*,6.2*,3,0,1,5,0
COc1ccc(C#CCN(C)/C(N)=N/C(=O)OCc2ccccc2)cc1,3,3,0,-2,x,x,x
SMILES,hgDAF12 agonist,hcDAF-12 act,DAX1 inh-1,ssDAF12 agonist,DAX1 inh-2,hgDAF12 ag,LXRb DAF12 ctr
CCC(=O)N(c1ccccc1)C1CCN(C(=O)C(Cc2ccccc2)NC(C)=O)CC1 (stereo not given),0,1,0,0,x,x,x
COc1ccc(-c2noc(C3CCCN(C(=O)NC4CCC(C)CC4)C3)n2)cc1 (stereo not given),14*,0,4,-1,x,2,0
CC(=O)Oc1ccc(C(=O)[C@H]2[C@H]3C(=O)N(c4ccc5ccccc5c4)C(=O)[C@H]3[C@@H]3C=CC=NN32)cc1,14*,4,2,1,4,6,0
C/C(=N/NC(=O)c1ccccc1)C1=C(O)CC(C)(C)CC1=O,14*,3,2,-1,2,3,0
Cc1ccc(NC(=O)Nc2cnc3ccccc3c2)cc1,15*,5,3.7*,1,3,20*,1
CC(Sc1nnc(NCc2ccccc2)s1)C(=O)Nc1ccc2c(c1)C(=O)c1ccccc1C2=O (stereo not given),15*,1,1,-1,-1,9,0
CCOC(=O)N1CCN(C(=O)C[C@H]2C[C@@]3(C(=O)OC)C(=C[C@H](COCc4ccccc4)O[C@@H]3C)N(Cc3ccccc3)C2=O)CC1,-1,-3,-1,-1,x,x,x
NC(N)=Nc1nc(C2COc3ccccc3O2)cs1 (stereo not given),14*,5,2,0,0,18*,1
O=C(Nc1ccc2oc(-c3ccccc3)nc2c1)C1CCCO1 (stereo not given),28*,5,3,1.2*,4,15*,1
Cc1cc(NC(=O)c2ccc(C)c(C)c2)no1,6,2,1,0,3,x,x
Cn1nnc(NCc2cc(Br)ccc2OCc2ccccc2F)n1,17*,-1,0,-2,0,2,0
CCOc1ccc(-c2ccc(SCC(=O)Nc3nnc(C)s3)nn2)cc1,13*,1,4.3*,0,1,17*,1
CCc1nc2ccc(C(=O)NCc3ccc4c(c3)OCO4)cn2c1N(C)CCC(C)C,-2,-1,0,-1,x,x,x
CCn1ncc(C(=O)Nc2cccc(Cl)c2)c1C,18*,5,3,0.9*,3,12*,0
O=C(Nc1ccc2c(c1)CCC2)c1cnc(Cl)c(Cl)c1,15*,4,2,1.1*,2,19*,1
COc1cccc(-c2nnc(-c3ccc(C)o3)o2)c1,14*,5,4.1*,0,0,19*,1
O=C(N/N=C/c1ccc(Cl)cc1)c1ccc2c(c1)OCO2,14*,0,0,-1,0,17*,0
O=C(/C=C/c1cccc(Br)c1)NCc1ccncc1,2,-1,-1,-1,0,x,x
CCOc1ccc(-c2ccc(SCC(=O)NC3CCCCC3)nn2)cc1,2,3,3,-1,2,x,x
CC(C)(C)c1cc(NC(=O)Nc2ccccc2)no1,23*,5,2,0,3,19*,1
NS(=O)(=O)c1ccc(NC(=O)c2ccc3c(c2)CCCC3)cc1,3,-1,0,0,0,x,x
